Among the data in PubChem BioAssay (NCI) are growth inhibition values, retold here.

The panel holds about 79,000 compounds, 15% with a hit somewhere; the sample as a whole holds those more often. Unmarked numbers belong to inactive results. Activity calls are given as the source filed them. Rule as the data show it: active = growth inhibition above about 70%; inactive = the rest. Where a SMILES comes first, the peptide text is derived from it. The star is where a group is joined. Cbz = O=C(OCc1ccccc1)*

The nature of assay [1]: NCI Yeast Anticancer Drug Screen. Data for the rad50 strain (AID 155).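 Also: 0% = growth of vehicle-only cultures of the same strain.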 The following applies: S. cerevisiae rad50 strain growth inhibition; at 50.0 µM; stronger effect = higher value. A digest of the protocol:
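Inhibition values express reduced yeast growth in compound-treated cultures relative to vehicle-treated controls.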

Assay [2] is described as follows: NCI Yeast Anticancer Drug Screen. Data for the mec2-1 strain (AID 157). The following applies: S. cerevisiae mec2-1 strain, at 50.0 µM, stronger effect = higher value. The method in brief:
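Growth inhibition is read against vehicle-treated controls after compound exposure of the mec2-1 yeast strain, which is defective in DNA damage repair or cell cycle control.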

Assay [3] in a line: NCI Yeast Anticancer Drug Screen. Data for the sgs1 mgt1 strain (AID 161).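 Also: 0% = growth of cultures given vehicle only.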 The following applies: S. cerevisiae sgs1 mgt1 strain, at 50.0 µM, stronger effect = higher value. A digest of the protocol: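 Compounds are added to genetically altered yeast, and growth is compared with cultures given vehicle alone to give percent inhibition.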
A short description of assay [4]: NCI Yeast Anticancer Drug Screen. Data for the cln2 rad14 strain (AID 165).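 Also: 0% = growth equal to vehicle treated cultures.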 The following applies: S. cerevisiae cln2 rad14 strain, at 50.0 µM, stronger effect = higher value. A digest of the protocol: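 Growth inhibition, relative to vehicle-treated controls, is the read-out. The test organism is a yeast strain with defined genetic alterations, cln2 rad14.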
Assay [5] is described as follows: NCI Yeast Anticancer Drug Screen. Data for the bub3 strain (AID 167). The settings on record: S. cerevisiae bub3 mutant strain, at 50.0 µM, stronger effect = higher value. The method in brief: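 Steps: expose the mutant yeast strain to compound; grow alongside vehicle-treated cultures; measure growth; express inhibition against the vehicle cultures.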
Assay [6] can be described thus: NCI Yeast Anticancer Drug Screen. Data for the mlh1 rad18 strain (AID 175). The settings on record: S. cerevisiae mlh1 rad18 strain growth inhibition; at 50.0 µM; stronger effect = higher value. The method in brief:
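Cells of a genetically altered yeast strain, deficient in DNA damage repair, were treated with compound. Their growth was then compared with that of vehicle-treated cultures to give inhibition.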

Regarding `O=C1C(Br)=C(Br)C(=O)C2=C1C1c3ccccc3C2c2ccccc21`, the growth inhibition was 98.5% (active) in assay [1]; 98.2% (active) in assay [2]; 97.8% (active) in assay [3]; 97% (active) in assay [4]; 98.2% (active) in assay [5]; 97.8% (active) in assay [6].

In the case of `Cc1ccc2[nH]c(=S)[nH]c(=S)c2c1`, the growth inhibition in assay [1] was 19.9%; in assay [2], 5%; in assay [3], 13.2%; in assay [4] it was -19.8%; in assay [5], -33.2%; in assay [6], 36%.

On to `COc1cccc(N2C(=O)C3c4[nH]c5ccccc5c4C4CCCC4C3C2=O)c1` (stereo not drawn), for which the growth inhibition is -36.5% in assay [1]; -47.4% in assay [2]; -20.8% in assay [3]; -8.15% in assay [4]; -50% in assay [5]; -22.4% in assay [6].

In the case of `c1ccc(NCNC2Nc3ccccc3N2)cc1`, the growth inhibition in assay [1] is -25.9%; in assay [2], -13.2%; in assay [3] it was 12.3%; in assay [4], -3.35%; in assay [5], -20.6%; in assay [6], 11.6%.

As for `CCN(CC)CCNC(=O)c1c(C)cc(C)cc1C`, the growth inhibition in assay [1] is -5.1%; in assay [2], 0.2%; in assay [3], -0.3%; in assay [4] it was -53.2%; in assay [5], -1.95%; in assay [6], 10.8%.

Consider `CCCCCCCCCCCCNc1ncnc2c1cnn2C`, for which the growth inhibition was -9.1% in assay [1]; -14.4% in assay [2]; -1.25% in assay [3]; -47.2% in assay [4]; 23.9% in assay [5]; -25.2% in assay [6].

With `CN(C)Cc1onc(-c2c(Cl)cccc2Cl)c1C(=O)O`, the growth inhibition in assay [1] was 1.3%; in assay [2], 8.2%; in assay [3], -9.95%; in assay [4] it was 6.05%; in assay [5] it was 21.2%; in assay [6], 8.4%.

In the case of `O=C(c1ccccc1)c1ccc(OCCOc2ccc(C(=O)c3ccccc3)cc2)cc1`, the growth inhibition in assay [1] was -0.7%; in assay [2], -1.7%; in assay [3] it was 2.15%; in assay [4], -15.1%; in assay [5], 3.9%; in assay [6], -13.2%.

As for `Nc1ncnc2c1ncn2C1CCC(CP(=O)(O)O)C1` (stereo not drawn), the growth inhibition is -6.85% in assay [1]; -25.4% in assay [2]; -23.4% in assay [3]; -29.4% in assay [4]; -5.45% in assay [5]; -0.1% in assay [6].

For the molecule `CCN(CC)CCOc1cccc(O)c1`, the growth inhibition in assay [1] is -5.95%; in assay [2], -16.1%; in assay [3] it was -12.1%; in assay [4], -50.5%; in assay [5], -8.3%; in assay [6], -2.9%.

As to `Nc1ccc(C(=O)CC(=O)c2cccc([N+](=O)[O-])c2)cc1`, the growth inhibition was 26.4% in assay [1]; 20.4% in assay [2]; 39.4% in assay [3]; 21.5% in assay [4]; 27.4% in assay [5]; 2.1% in assay [6].

Consider `CCOC(=O)C(OC(C)=O)(C(=O)OCC)C(O)c1cccnc1` (stereo not drawn), for which the growth inhibition in assay [1] is 15.1%; in assay [2], -2.25%; in assay [3], 16.3%; in assay [4], -37.5%; in assay [5], 8%; in assay [6], -1.05%.

In the case of `CCN(CC)C(=O)C(C(=O)OC)c1ccccc1` (stereo not drawn), the growth inhibition in assay [1] is -4.6%; in assay [2], -9.75%; in assay [3], 7.8%; in assay [4], -27.6%; in assay [5], 10%; in assay [6], 7.1%.

Turning to `CCCCCC1c2cc(O)ccc2OC1N1CCOCC1` (stereo not drawn), the growth inhibition in assay [1] is 49.2%; in assay [2], 44.5%; in assay [3], 47.5%; in assay [4], 48.6%; in assay [5], 46.7%; in assay [6], 88.7% (active).

Take `CCOC(=O)C(C)NC(=O)C(C)NC(=O)C(C)NC(=O)C(C)NC(=O)C(C)NC(=O)C(C)NC(=O)C(C)NC(=O)OCc1ccccc1` (stereo not drawn) (Cbz-AAAAAAA-OEt; configuration not given here): the growth inhibition in assay [1] is -16.2%; in assay [2], -23.4%; in assay [3], -21.4%; in assay [4], 16.6%; in assay [5], 5.4%; in assay [6], -8.45%.

On to `CC1(C)CC(c2c[nH]c3ccccc23)=CC2=Nc3ccccc3C21O` (stereo not drawn), for which the growth inhibition in assay [1] was -41.9%; in assay [2], 6.7%; in assay [3] it was 3.8%; in assay [4] it was 15%; in assay [5], 2.65%; in assay [6], 16.7%.

Turning to `CCC(N)CS(=O)(=O)O` (stereo not drawn), the growth inhibition in assay [1] is -33.7%; in assay [2] it was -19.6%; in assay [3], -9.9%; in assay [4], -61%; in assay [5] it was -26.8%; in assay [6], -45.1%.

With `O=c1[nH]c2cc(Cl)ccc2nc1/C=C(\O)c1ccccc1O`, the growth inhibition in assay [1] is 3.35%; in assay [2], -13.3%; in assay [3], -11.2%; in assay [4] it was -8.4%; in assay [5] it was -28.3%; in assay [6], -0.8%.

With `C=CCOC(=O)/C=C\C(=O)OCC=C`, the growth inhibition was -4.6% in assay [1]; 30.6% in assay [2]; 6.8% in assay [3]; -25.3% in assay [4]; 9.1% in assay [5]; 3.15% in assay [6].

Consider `C=C1[C@H](OCC(C)C)[C@@H](OCC(C)C)[C@@H](O)C(C)(C)/C=C/[C@H](C)C(=O)[C@@]2(O)C[C@H](C)[C@H](O)[C@@H]2[C@H]1OCC(C)C`, for which the growth inhibition is -37.9% in assay [1]; -45% in assay [2]; -9.85% in assay [3]; -36.3% in assay [4]; -12.8% in assay [5]; -68.8% in assay [6].

For `Fc1ccc(-c2ccc(F)cc2)cc1`, the growth inhibition in assay [1] is -18.6%; in assay [2], -15.4%; in assay [3] it was -12.1%; in assay [4], -44.9%; in assay [5], -6.8%; in assay [6], -23.1%.

For the molecule `O=C(/C=C\c1ccccc1Cl)/C=C/c1ccccc1Cl`, the growth inhibition in assay [1] is 11.2%; in assay [2] it was 2.75%; in assay [3] it was -4.6%; in assay [4], -42.3%; in assay [5], -0.35%; in assay [6] it was 11.8%.

Turning to `Cc1ccc(N=c2oc3c(ccc4ccccc43)nc2Nc2ccc(C)cc2)cc1`, the growth inhibition was -33.5% in assay [1]; -32.5% in assay [2]; -46.2% in assay [3]; -35.5% in assay [4]; -32.8% in assay [5]; -19% in assay [6].

For `O=C(O)/C=C/C(=O)Nc1ccccc1Cl`, the growth inhibition was 10.4% in assay [1]; 29.6% in assay [2]; 48.9% in assay [3]; 0% in assay [4]; 42.2% in assay [5]; 21% in assay [6].

In the case of `Cc1nn(-c2ccccc2)c(SC(C)(C)C)c1C=NCCN=Cc1c(C)nn(-c2ccccc2)c1SC(C)(C)C`, the growth inhibition was 28.6% in assay [1]; 15.3% in assay [2]; 18.2% in assay [3]; 24.3% in assay [4]; -5.85% in assay [5]; 18.8% in assay [6].

Regarding `CCOC(=O)c1ccc(CSc2ccc(N)cc2)c([N+](=O)[O-])c1`, the growth inhibition in assay [1] is -0.6%; in assay [2] it was 7.15%; in assay [3] it was 17.4%; in assay [4] it was 11.4%; in assay [5] it was 2.3%; in assay [6], 20.2%.

Regarding `CSc1nc(SC)c2nc(SC)n(-c3ccccc3)c2n1`, the growth inhibition in assay [1] is -2.7%; in assay [2] it was -16.1%; in assay [3], 7.85%; in assay [4] it was -10.3%; in assay [5], 3.85%; in assay [6], -2.75%.

Take `Nc1ccc2ccsc2c1`: the growth inhibition was 1.6% in assay [1]; -22.7% in assay [2]; 26.2% in assay [3]; 17.1% in assay [4]; 12.9% in assay [5]; 35.5% in assay [6].

As to `CN(CC(C)(C)C=O)C(=O)c1ccccc1`, the growth inhibition is 8.05% in assay [1]; -5.45% in assay [2]; -10% in assay [3]; -8.3% in assay [4]; -19.1% in assay [5]; -1% in assay [6].

As for `O=Cc1ccc(N2OC(c3ccc([N+](=O)[O-])cc3)C(c3ccc([N+](=O)[O-])cc3)C2c2ccc([N+](=O)[O-])cc2)cc1` (stereo not drawn), the growth inhibition in assay [1] was 13.2%; in assay [2], -1.75%; in assay [3] it was 14.7%; in assay [4], 25.4%; in assay [5], 0.95%; in assay [6], 28.9%.

With `COc1ccc(C2CC(=O)C(C(=O)OC3CCCCC3)C2c2ccc(OC)cc2)cc1` (stereo not drawn), the growth inhibition was 13.9% in assay [1]; 16.2% in assay [2]; 15.8% in assay [3]; 28.1% in assay [4]; -3.25% in assay [5]; 19.5% in assay [6].

With `CC[N+](C)(CCO)C(Cc1ccccc1)c1ccccc1` (stereo not drawn), the growth inhibition in assay [1] was 8.5%; in assay [2] it was -3.5%; in assay [3] it was -0.1%; in assay [4], -16.1%; in assay [5] it was 19.5%; in assay [6] it was -1.7%.

Turning to `Cc1ccc(S(=O)(=O)C(CC(=O)O)c2ccccc2)cc1` (stereo not drawn), the growth inhibition is 0.35% in assay [1]; 0.15% in assay [2]; 6.15% in assay [3]; 4.15% in assay [4]; 1.7% in assay [5]; 4.2% in assay [6].

As for `CN1CCC(=O)C(c2ccccc2)(c2ccccc2)CC1`, the growth inhibition in assay [1] was -8%; in assay [2] it was -8.6%; in assay [3], 3.45%; in assay [4] it was -24.9%; in assay [5], 28.4%; in assay [6] it was -26.7%.

With `O=C(C(=O)c1cc(-c2ccccc2)nc2ccc3ccccc3c12)c1ccccc1`, the growth inhibition was -24.3% in assay [1]; -5.65% in assay [2]; -1.05% in assay [3]; 13.9% in assay [4]; 30.1% in assay [5]; 14.3% in assay [6].

With `CCOC(CCNCC(OCC)OCC)OCC`, the growth inhibition is -46.5% in assay [1]; -56.2% in assay [2]; -29.4% in assay [3]; -11.1% in assay [4]; -4.8% in assay [5]; -22.4% in assay [6].

`CC(CCC(=O)O)C1CCC2C3CCC4CCCCC4(C)C3CCC12C` (stereo not drawn): the growth inhibition in assay [1] is 8.4%; in assay [2] it was 41.9%; in assay [3], 43.3%; in assay [4], 17.3%; in assay [5], 51.2%; in assay [6], 49.5%.

As for `COc1cccc(NC(=O)c2cccc(C(=O)Nc3cccc(OC)c3)c2)c1`, the growth inhibition was 7% in assay [1]; 5.55% in assay [2]; 4.15% in assay [3]; -32.8% in assay [4]; -2.6% in assay [5]; 35% in assay [6].
